CCHFV vOTU inh = CCHFV vOTU protease inhibitors, primary screen, biochemical, Pep-AMC substrate, fluorescence. Crimean-Congo hemorrhagic fever virus L polyprotein viral ovarian tumor (vOTU) protease …. inhibition, % at 11.5 µM. 0.55% of 370,000 active; in the data active = inhibition above about 30%; also: 0% = vehicle wells with enzyme and 100% = no enzyme wells
PriA SSB inh = inhibitors of Klebsiella pneumoniae PriA binding to SSB C-terminal tail, primary screen, biochemical, AlphaScreen; PriA–SSB C-terminal tail interaction (Klebsiella pneumoniae); AlphaScreen SSBct-PriA binding, biotinylated peptide; inhibition, % at 33 µM; 0.6% of 430,000 active; AID 1272365, 2023; in the data active = inhibition mostly above about 37%, no sharp cut-off; inactive = mostly below about 20%;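 also: plate controls were negative control peptide for no effect and reference peptide for full effect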
ugtP null kill = growth inhibition of ugtP-null S. aureus, primary screen, RN4220 ugtP deletion, OD600. 16 h. growth inhibition, % (concentration not given with the values). 0.54% of 330,000 active. AID 1259309, 2017; in the data active = growth inhibition above about 68%;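 also: plate controls were untreated wells for no effect and antibiotic for full effect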
Sa RN4220 lethal = growth inhibition of S. aureus RN4220, primary screen, OD600; 0.33% of 330,000 active; inhibition, % (concentration not given with the values); 16 h; AID 1259311, 2017; in the data active = inhibition above about 85%;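 also: plate controls were untreated cells for no effect and reference antibiotic for full effect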
DUSP3 inh = VHR1 phosphatase inhibitors, primary screen, biochemical, absorbance, uHTS. Dual specificity protein phosphatase 3 (Homo sapiens), P51452. recombinant VHR phosphatase, pNPP absorbance. inhibition, % at 13.3 µM. 0.52% of 290,000 active. AID 1654, 2009; in the data active = inhibition above about 50%
Target sequence (P51452 whole entry, looked up): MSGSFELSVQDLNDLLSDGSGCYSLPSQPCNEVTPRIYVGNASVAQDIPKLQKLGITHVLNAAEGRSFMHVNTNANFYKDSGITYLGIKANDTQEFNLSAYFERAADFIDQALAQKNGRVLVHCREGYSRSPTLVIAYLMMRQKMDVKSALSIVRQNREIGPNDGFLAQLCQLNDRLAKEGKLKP
* hit, by the source's call; · = not tested or not shown. Only some compounds are listed: those with a hit (about 1.5% of all), similar ones and a draw of the others.

SMILES	CCHFV vOTU inh	PriA SSB inh	ugtP null kill	Sa RN4220 lethal	DUSP3 inh
O=C(CS(=O)(=O)c1ccccc1)Nc1ccccc1Oc1ccccc1	·	-4	·	·	·
Cc1cc(-c2nnc(SCC(=O)Nc3ccccn3)o2)no1	0	-8	-4	0	-5
Cc1cc2c(c(=O)n1CCO)C(c1ccc(Br)cc1)C(C#N)=C(N)O2 (centres undefined)	·	5	·	·	·
COc1cc(C=NNC(=O)c2ccccc2)ccc1OS(=O)(=O)c1ccccc1	·	-6	90*	-3	·
O=C(CN1C(=O)COc2ccccc21)Nc1ccc(Cl)cc1	·	52*	·	·	·
CC1(C)NC(=O)N(CC(=O)Nc2nc(-c3ccccn3)cs2)C1=O	·	106*	·	·	·
CCNC(=O)N1c2ccc(OCC)cc2C(C)=CC1(C)C	-16	12	5	1	10
CC1(C)SC2C(NC(=O)C(N)c3ccccc3)C(=O)N2C1C(=O)OC1OC(=O)c2ccccc21 (centres undefined)	·	·	101*	100*	·
O=C(Cn1ccn(-c2ccc(F)cc2)c(=O)c1=O)Nc1cccc(C(F)(F)F)c1	·	6	·	·	·
Cc1ccc(NS(=O)(=O)c2ccc(N3CCN(c4ccc(O)cc4)CC3)c([N+](=O)[O-])c2)c(C)c1	19	63*	-15	1	-4
O=C(Nc1nc(-c2ccccn2)cs1)c1cc(S(=O)(=O)N2CCOCC2)c(Cl)cc1Cl	·	76*	·	·	·
c1cnc2c(c1)c1nccnc1c1cccnc12	·	114*	·	·	·
CN1CCN(c2ccc([N+](=O)[O-])c3cccnc23)CC1	-6	26	16	16	24
O=c1c2cc(Cl)ccc2nc(-c2ccc([N+](=O)[O-])cc2)n1O	1	-10	-6	8	19
COc1ccc(N2CCN(C(=O)c3nn(C)c4c3CS(=O)(=O)c3ccccc3-4)CC2)cc1	-4	-4	4	2	-4
CCOc1coc(C(=O)NCc2ccccc2OC)cc1=O	·	-26	·	·	·
O=C(c1ccco1)N1CCN(C(=O)C2CC(c3ccc(Cl)cc3)=NO2)CC1 (centres undefined)	-1	-24	4	0	59*
CCCc1nc2c(ccc3ccccc32)cc1CC	-15	-1	83*	-1	27
CN1CCN(c2cc(N3CCN(C(=O)c4ccco4)CC3)c3c4c(onc24)-c2ccccc2C3=O)CC1	·	77*	-8	0	21
C=CCSc1nnc(-c2cccc3ccccc23)o1	0	89*	5	3	·
CC1(C)CC(NC(=O)c2ccc(Cl)cc2)CC(C)(C)N1	-12	-12	1	5	36
CN(C)CCN(C(=O)c1cccc2ccccc12)c1nc2cc3c(cc2s1)OCO3	-7	47*	1	-6	-2
c1ccc2[nH]c(-c3nnco3)cc2c1	·	4	·	·	·
CN(C)CCN(C(=O)c1ccc(S(=O)(=O)N2CCCC2)cc1)c1nc2c(Cl)cccc2s1	·	1	·	·	·
O=C(N/N=C/c1ccc[nH]1)c1ccccc1OCc1ccccc1Cl	3	·	·	·	57*
SMILES	CCHFV vOTU inh	PriA SSB inh	ugtP null kill	Sa RN4220 lethal	DUSP3 inh
NC(=O)c1ccc(NC(=O)CN2CCC(c3nnc(C(F)(F)F)o3)CC2)cc1	·	-11	·	·	·
O=C(CN1C(=O)CCC1=O)N1CCC(S(=O)(=O)c2ccc(F)cc2)CC1	·	-3	·	·	·
COC(=O)C1=C(c2ccc(F)cc2OCc2ccccc2)C[C@@H]2CC[C@H]1N2C(=O)NCc1ccc(N(C)C)cc1	13	46*	·	·	·
COc1ccc(C(=O)Cn2nc(-c3ccco3)n(C3CC3)c2=O)cc1	·	-5	·	·	·
O=c1[nH][nH]c(=O)c2ncccc12	·	61*	·	·	·
COc1ccc(SCC(=O)N2CCN(c3nc4c(F)cccc4s3)CC2)cc1	·	2	·	·	·
Cc1cc(C)cc(C(=O)NC(=S)Nc2ccc(Cc3ccncc3)cc2)c1	0	13	87*	2	1
Cc1nnc(NC(=O)CSc2nnc3c(n2)[nH]c2ccc(Br)cc23)s1	2	-25	3	8	60*
N#CCCN(CCC#N)S(=O)(=O)c1ccc(C(=O)Nc2ccc(Br)cc2)cc1	·	-43	·	·	·
C[C@@H]1CN(c2c(F)c(F)c3c(=O)c(C(=O)O)cn(C4CC4)c3c2F)C[C@H](C)N1	-6	5	97*	96*	58*
O=C(N/N=C/c1c[nH]c2ccccc12)c1ccccc1Cl	-3	·	·	·	57*
